Data: PubChem BioAssay (NCI)
Compounds without any hit were thinned out: in the full panel of roughly 83,000, 20% have a hit.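 Activity criterion: percent growth below 10, measured after cells in 96-well plates were exposed to a single compound concentration for 48 hours.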 Calls of active or inactive are those of the source.

Tested on: IGROV1 ovarian
Assay: NCI-60 one-dose screen, 48 h (100 = growth as untreated, 0 = no growth, -100 = all killed)
Conditions: 10 µM

SMILES	growth
CC(=O)OC(OC(C)=O)C1CCCO1 (stereo unspecified)	110% (inactive)
O=C(O)c1ccnc(Br)c1	117% (inactive)
c1ccc2c(N3CCCCC3)ncnc2c1	96% (inactive)
COc1ccccc1N=Nc1c(O)ccc2cc(S(=O)(=O)O)ccc12	110% (inactive)
N#Cc1c(N)sc(=S)c2c1CCCC2	116% (inactive)
O=C(CCl)N1CCN(C/C=C/c2ccccc2)CC1	40.8% (inactive)
C#CCSc1nnnn1-c1ccc(Br)c(C)c1	-28.7% (active)
C=CC[N+](C)(C)C	99.7% (inactive)
Nc1ccc(N)c([N+](=O)[O-])c1	113% (inactive)
O=C(Nc1cc(-c2ccccc2)[nH]n1)c1ccc(Cl)cc1	3.1% (active)
CC(C)C(C#N)(C(C)C)C(C)C	103% (inactive)
CCOC(=O)C(CCC(C)C)C(=O)OCC	102% (inactive)
C=CCNC(=O)c1ccc(OC)cc1	96.2% (inactive)
S=c1[nH]ccn1-c1ccccc1Cl	108% (inactive)
NC(=S)N/N=C/c1ccc(N)cc1	103% (inactive)
CCCCC(O)c1ccccc1 (stereo unspecified)	110% (inactive)
CCOc1ccc(Br)cc1/C=N\N=C\c1cc(Br)ccc1OCC	103% (inactive)
O=C1Cc2ccccc2C(=O)O1	114% (inactive)
CC(C)CCOC(=O)c1ccccc1	102% (inactive)

SMILES	growth
COC(=O)c1ccc(C(C)C)cc1	105% (inactive)
COc1cccc(/C=N/NC(=S)NC2CC3CCC2C3)c1O (stereo unspecified)	67% (inactive)
CCOC(=O)C1OC1c1ccccc1 (stereo unspecified)	108% (inactive)
C/C(=C\c1cc(Cl)ccc1OCC(=O)O)[N+](=O)[O-]	112% (inactive)
CCN=c1cc2sc3cc(NCC)c(C)cc3nc-2cc1C	15.2% (inactive)
Clc1ccc(-c2nnc(-c3cccc4ccccc34)o2)cc1	69.2% (inactive)
COc1cc(OC)c2ccc(=O)oc2c1	130% (inactive)
COc1ccc(Oc2c(I)cc(CC(NC(C)=O)C(=O)O)cc2I)cc1 (stereo unspecified)	106% (inactive)
Cc1cc2ccccc2c(O)c1C#N	114% (inactive)
CN(C)/N=C/c1ccccc1O	102% (inactive)
Cc1cc(C(C)(C)C)cc(C)c1Br	112% (inactive)
COc1cc(C2c3cc4c(cc3C3OC(=O)C2C3CO)OCO4)cc(OC)c1OC (stereo unspecified)	13.7% (inactive)
CCCC1(c2ccccc2)NC(=O)NC1=O (stereo unspecified)	128% (inactive)
CN(C)c1ccc(S(=O)(=O)O)cc1	118% (inactive)
Clc1ccc(-c2n[nH]c3c2Cc2ccccc2-3)cc1Cl	63% (inactive)
S=C1CCCCCN1	110% (inactive)
CCCOC(=O)C(O)c1ccccc1 (stereo unspecified)	117% (inactive)
O=S(=O)(O)c1ccc(O)c2ccccc12	86.1% (inactive)
N/N=C(/Cc1ccccc1)NNC(N)=S	95.2% (inactive)

Tested on: OVCAR-3 ovarian
Assay: as above
Conditions: 10 µM

SMILES	growth
CC(=O)OC(OC(C)=O)C1CCCO1 (stereo unspecified)	114% (inactive)
O=C(O)c1ccnc(Br)c1	112% (inactive)
c1ccc2c(N3CCCCC3)ncnc2c1	97.3% (inactive)
COc1ccccc1N=Nc1c(O)ccc2cc(S(=O)(=O)O)ccc12	101% (inactive)
N#Cc1c(N)sc(=S)c2c1CCCC2	113% (inactive)
O=C(CCl)N1CCN(C/C=C/c2ccccc2)CC1	116% (inactive)
C#CCSc1nnnn1-c1ccc(Br)c(C)c1	106% (inactive)
C=CC[N+](C)(C)C	118% (inactive)
Nc1ccc(N)c([N+](=O)[O-])c1	106% (inactive)
O=C(Nc1cc(-c2ccccc2)[nH]n1)c1ccc(Cl)cc1	80.5% (inactive)
CC(C)C(C#N)(C(C)C)C(C)C	107% (inactive)
CCOC(=O)C(CCC(C)C)C(=O)OCC	109% (inactive)
C=CCNC(=O)c1ccc(OC)cc1	121% (inactive)
S=c1[nH]ccn1-c1ccccc1Cl	98.2% (inactive)
NC(=S)N/N=C/c1ccc(N)cc1	103% (inactive)
CCCCC(O)c1ccccc1 (stereo unspecified)	109% (inactive)
CCOc1ccc(Br)cc1/C=N\N=C\c1cc(Br)ccc1OCC	96.8% (inactive)
O=C1Cc2ccccc2C(=O)O1	127% (inactive)
CC(C)CCOC(=O)c1ccccc1	107% (inactive)

SMILES	growth
COC(=O)c1ccc(C(C)C)cc1	103% (inactive)
COc1cccc(/C=N/NC(=S)NC2CC3CCC2C3)c1O (stereo unspecified)	6.8% (active)
CCOC(=O)C1OC1c1ccccc1 (stereo unspecified)	101% (inactive)
C/C(=C\c1cc(Cl)ccc1OCC(=O)O)[N+](=O)[O-]	109% (inactive)
CCN=c1cc2sc3cc(NCC)c(C)cc3nc-2cc1C	-33.8% (active)
Clc1ccc(-c2nnc(-c3cccc4ccccc34)o2)cc1	103% (inactive)
COc1cc(OC)c2ccc(=O)oc2c1	110% (inactive)
COc1ccc(Oc2c(I)cc(CC(NC(C)=O)C(=O)O)cc2I)cc1 (stereo unspecified)	99% (inactive)
Cc1cc2ccccc2c(O)c1C#N	108% (inactive)
CN(C)/N=C/c1ccccc1O	110% (inactive)
Cc1cc(C(C)(C)C)cc(C)c1Br	120% (inactive)
COc1cc(C2c3cc4c(cc3C3OC(=O)C2C3CO)OCO4)cc(OC)c1OC (stereo unspecified)	-21.9% (active)
CCCC1(c2ccccc2)NC(=O)NC1=O (stereo unspecified)	108% (inactive)
CN(C)c1ccc(S(=O)(=O)O)cc1	109% (inactive)
Clc1ccc(-c2n[nH]c3c2Cc2ccccc2-3)cc1Cl	110% (inactive)
S=C1CCCCCN1	115% (inactive)
CCCOC(=O)C(O)c1ccccc1 (stereo unspecified)	106% (inactive)
O=S(=O)(O)c1ccc(O)c2ccccc12	108% (inactive)
N/N=C(/Cc1ccccc1)NNC(N)=S	111% (inactive)
